About 83,000 compounds went through this panel and 20% of them were active in at least one assay; those are over-represented in the sample as a whole.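 For each line, cells grew in 96-well plates with the test compound present at a single concentration for 48 hours.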 Unmarked numbers belong to inactive results. The source made the active and inactive calls. Rule for the calls: active = growth percent below 10; inactive = the rest.
Tests used:
Test in all cases: NCI-60 one-dose screen, 48 h (100 = growth as untreated, 0 = no growth, -100 = all killed)
Settings in all cases: 10 µM unless noted
NCI-H23 lung = test system: NCI-H23 lung
NCI-H226 lung = test system: NCI-H226 lung
NCI-H322M lung = test system: NCI-H322M lung
HOP-62 NSCLC = test system: HOP-62 NSCLC
NCI-H460 lung = test system: NCI-H460 lung
HOP-92 NSCLC = test system: HOP-92 NSCLC
NCI-H522 lung = test system: NCI-H522 lung
A549/ATCC NSCLC = test system: A549/ATCC NSCLC
786-0 renal = test system: 786-0 renal
COLO 205 colon = test system: COLO 205 colon

Compound | growth (NCI-H23 lung) | growth (NCI-H226 lung) | growth (NCI-H322M lung) | growth (HOP-62 NSCLC) | growth (NCI-H460 lung) | growth (HOP-92 NSCLC) | growth (NCI-H522 lung) | growth (A549/ATCC NSCLC) | growth (786-0 renal) | growth (COLO 205 colon)
Cc1c(Cl)cccc1N=C=S | 85% | 101% | 95.4% | 88.5% | 101% | 69.6% | 86.8% | 90.4% | 101% | 117%
CC(=O)c1cc(O)ccc1O | 92.9% | 98% | 97.4% | 89.3% | 108% | 58.9% | 100% | 103% | 94.5% | 123%
O=C(NCc1ccco1)Nc1cccc2c(NC(=O)NCc3ccco3)cccc12 | 75.5% [100 µM] | 112% [100 µM] | 120% [100 µM] | 104% [100 µM] | 111% [100 µM] | 124% [100 µM] | 36.5% [100 µM] | 108% [100 µM] | 104% [100 µM] | 71.4% [100 µM]
CC1=CC(=Nc2ccc(N(C)C)cc2)C=C(C)C1=O | 66.2% | 83.5% | 95.8% | 86% | 102% | 48.6% | 94.4% | 77.9% | 95% | -14.5% (active)
CC1(C)CCC(C)(C)NC(=S)N1 | 100% | -99.8% (active) | 109% | 94.9% | 115% | 107% | 94.8% | 108% | 105% | 103%
Clc1cccc(Cl)c1CSc1nc2ccccc2n2cccc12 | 90.6% | 99.1% | 71.8% | 101% | 105% | 94% | 68.3% | 95.4% | 96.9% | 91.2%
COc1ccc(-c2csc(NC(=O)Nc3nc(-c4ccc(OC)cc4)cs3)n2)cc1 | 66.8% | 70.6% | 90.1% | 106% | 84.7% | 89% | 92.5% | 81.3% | 97.8% | 98.5%
Cc1onc(-c2ccccc2Cl)c1C(=O)Cl | 114% | 110% | 101% | 86.5% | 103% | 77% | 108% | 96.9% | 101% | 108%
O=S(Cc1ccccc1)/C(=C/NC(=S)Nc1ccccc1)c1ccccc1 (stereo not drawn) | 89.3% | 101% | 99.7% | 94.9% | 107% | – | 77% | 95.9% | 110% | 101%
O=[N+]([O-])c1c(O)c(CNCCCO)cc(CNCCCO)c1O | 106% | 101% | 99.5% | 106% | 119% | 90.8% | 121% | 95.4% | 118% | 120%
Cc1ccc(S(=O)(=O)NC(=O)NCCSSCCNC(=O)NS(=O)(=O)c2ccc(C)cc2)cc1 | 102% | 91% | 101% | 105% | 103% | 92.2% | 94.9% | 100% | 104% | 129%
Nc1ncnc(Nc2ccccc2)n1 | 101% | 104% | 104% | 119% | 107% | 84.5% | 99.4% | 104% | – | 110%
CCOc1ccc(NC(=S)N2CCC(CCCC3CCN(C(=S)Nc4ccc(OCC)cc4)CC3)CC2)cc1 | 75.8% | 77.1% | 100% | 104% | 91.5% | 59.2% | 77.7% | 83.3% | – | 110%
CCCCN(C(=O)CC)c1ccccc1 | 99.9% | 107% | 97.9% | 105% | 103% | 109% | 95.3% | 96.5% | 99.2% | 99.7%
S=CN1CCCCC1 | 105% | 98.1% | 102% | 108% | 109% | 103% | 109% | 91.8% | 102% | 121%
Cc1cc(CO)c(O)c(CO)c1 | 121% | 115% | 98.7% | 107% | 107% | 96.4% | 84.4% | 103% | 107% | 114%
S=c1nc(-c2ccccn2)c(-c2ccccn2)n[nH]1 | 100% | 101% | 103% | 110% | 112% | 66.2% | 82.7% | 105% | 98.4% | 115%
CC(CCC#N)(CCC#N)C(=O)c1ccccc1 | 109% | 107% | 112% | 107% | 104% | 61% | 88.1% | 97.1% | 110% | 117%
COC(=O)c1ccccc1C(=O)c1c(C)cc(C)cc1C | 94.7% | 89.5% | 101% | 95.1% | 105% | 107% | 87.5% | 84.4% | 104% | 104%
CC(=O)NNC(=S)/N=C\C(C(=O)c1ccccc1)=C(/O)c1ccccc1 | 90.1% | 96.2% | 94.1% | 88.2% | 110% | 100% | 86.3% | 87.3% | 99.8% | 108%
CC(=O)[C@@]1(O)CC[C@H]2[C@@H]3CC[C@@H]4CC(=O)CC[C@]4(C)[C@H]3[C@@H](O)C[C@@]21C | 96.9% | 95.9% | 105% | 74.2% | 110% | – | 88.4% | 81.7% | 99.2% | 95.3%
COC1OC(C(O)C(O)CO)C(O)C(O)C1O (stereo not drawn) | 106% | 93.4% | 98.1% | 88.5% | 106% | 101% | 111% | 97.3% | – | 111%
CC(=O)N(CCCCCCN(C(C)=O)C(C)=O)C(C)=O | 108% [100 µM] | 101% [100 µM] | 108% [100 µM] | 112% [100 µM] | 109% [100 µM] | 106% [100 µM] | 102% [100 µM] | 106% [100 µM] | 96% [100 µM] | 134% [100 µM]
C[n+]1cc2cc3c(cc2c2ccccc21)OCO3 | 42.7% | 55.3% | 39% | 33.7% | 59.2% | 82% | 30.8% | 15.1% | 51.4% | 75.6%
CCOS(=O)(=O)c1ccc([N+](=O)[O-])cc1 | 101% | 101% | 102% | 100% | 107% | – | 94.3% | 86.1% | 107% | 109%
C=CC(C)(C)n1cc(C2=C(O)C(=O)C(c3cn(C(C)(C)C=C)c4ccccc34)=C(O)C2=O)c2ccccc21 | 80.7% | 89.9% | 89% | 73.1% | 89.5% | 60.9% | 98.2% | 89.4% | 87.8% | 96.6%
CS(=O)CC(=N\O)/C(CS(C)=O)=N\O (stereo not drawn) | 106% | 110% | 98% | 102% | 111% | 105% | 96% | 97.4% | 99.2% | 106%
NC(CSSCC(N)C(=O)O)C(=O)O (stereo not drawn) | 20.2% | -9.33% (active) | 36.6% | 15.7% | 42.5% | 17.3% | -6.34% (active) | 36.7% | – | -19.2% (active)
Nc1cc2c(cc1Cl)C(=O)c1ccccc1C2=O | 0.869% (active) | 12.7% | 30.2% | 26.8% | 0.87% (active) | -1.69% (active) | 65% | 27.2% | -19% (active) | 76.2%
CC(=O)Nc1ccc(C(=O)c2ccc(S(=O)(=O)Nc3ccccc3)cc2)cc1 | 231% | 102% | 73.2% | 100% | 97.8% | 74.2% | 84.4% | 81.3% | 156% | 92.4%

Source: PubChem BioAssay (NCI)
